ClpP mod = qHTS Assay for Activators of ClpP. ATP-dependent Clp protease proteolytic subunit (Bacillus subtilis (strain 168)), P80244. purified B. subtilis ClpP, FRET peptide cleavage, 20 min. Potency, µM (doses to about 57.5 µM), without a hit: at the highest dose activity change, negative = active. 340,000 compounds, 1.9% hits. AID 651965, 2013; active = well fitted falling curve with a large enough effect; inconclusive = small, poorly fitted or top-dose-only effect; inactive = no such curve, though single readings can be large or run the other way; note: potency is the fitted concentration of half-maximal effect; the source files actives as falling curves though it sought activators and does not explain the sign; nearly all actives have a fitted effect of over 65% in size
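Buffer: 100 mM Tris/HCl pH8, 100 mM KCl, 0.05% low protease BSA, 2.5% glycerol, 0.01% Tween-20. ClpP 10 microg/mL final; 20 min RT; delta FRET normalized to ADEP and DMSO controls.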
RXFP1 agonist = qHTS Assay for Agonists of the Relaxin Receptor RXFP1; Potency, µM (series often up to 57.5 µM), inactives show at the highest dose activation, hits mostly activators; HEK293T-RXFP1 cAMP TR-FRET, 30 min; response scale: percent of porcine relaxin response, buffer zero; 370,000 compounds, 0.3% hits; AID 2676, 2010; Relaxin receptor 1 (Homo sapiens), Q9HBX9; active = well fitted activation curve with a large enough effect; inconclusive = small, poorly fitted or top-dose-only effect; note: potency is the fitted concentration of half-maximal effect; % is set by controls: 0 for no effect and ±100 for the full control effect; nearly all actives have a fitted effect of over 60% in size
Target sequence (Q9HBX9 whole entry, looked up): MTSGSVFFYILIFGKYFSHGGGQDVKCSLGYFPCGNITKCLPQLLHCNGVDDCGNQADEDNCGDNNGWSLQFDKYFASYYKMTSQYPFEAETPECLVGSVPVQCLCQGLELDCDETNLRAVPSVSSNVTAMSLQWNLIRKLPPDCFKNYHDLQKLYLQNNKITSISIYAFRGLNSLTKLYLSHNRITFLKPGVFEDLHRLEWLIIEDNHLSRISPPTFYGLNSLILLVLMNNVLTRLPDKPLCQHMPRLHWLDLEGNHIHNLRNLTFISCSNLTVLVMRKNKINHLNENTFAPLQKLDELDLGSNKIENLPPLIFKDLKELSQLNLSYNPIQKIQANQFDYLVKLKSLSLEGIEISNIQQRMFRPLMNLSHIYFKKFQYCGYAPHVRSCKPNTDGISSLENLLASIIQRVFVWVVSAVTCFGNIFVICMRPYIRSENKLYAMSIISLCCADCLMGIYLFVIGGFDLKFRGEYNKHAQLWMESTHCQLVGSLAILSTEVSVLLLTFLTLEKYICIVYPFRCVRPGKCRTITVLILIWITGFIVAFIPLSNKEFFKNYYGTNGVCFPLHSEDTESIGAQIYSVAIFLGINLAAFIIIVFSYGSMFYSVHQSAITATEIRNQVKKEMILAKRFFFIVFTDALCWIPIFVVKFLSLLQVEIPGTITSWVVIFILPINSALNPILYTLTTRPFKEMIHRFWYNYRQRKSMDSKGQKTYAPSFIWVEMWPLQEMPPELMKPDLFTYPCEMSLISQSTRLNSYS
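cAMP rise read by TR-FRET after 30 min, 37C compound exposure (up to 58 uM) in RXFP1-transfected HEK293 cells with Ro 20174 present. EC50 from Hill-equation fits, with 29 nM porcine relaxin as 100% and buffer as basal.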
gsp agonist = qHTS for Agonist of gsp, the Etiologic Mutation Responsible for Fibrous Dysplasia/McCune-Albright Syndrome: qHTS | Potency, µM (titrated, usually from 76.9 µM), for inactives: at the top dose activation (cAMP increase), most hits filed as activators | AID 624287, 2012 | 340,000 compounds, 0.13% hits | gsp mutant cells, cAMP HTRF, 30 min; active = well fitted activation curve with a large enough effect; inconclusive = small, poorly fitted or top-dose-only effect, or another doubt; inactive = no such curve, though single readings can be large or run the other way; cell line not stated here;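 note: phosphodiesterase inhibitor Ro 20-1724 added with compounds to block cAMP breakdown; potency is the fitted concentration of half-maximal effect; nearly all actives have a fitted effect of over 60% in size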
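Cells in DMEM/10% FBS with G418 were pretreated with compounds in DMSO plus […] (300 uM stock) for 30 min at 37C. cAMP was measured by HTRF (cAMP-d2 plus anti-cAMP antibody-K) after 30 min at room temperature.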
Akt phos inh = HTS Assay for Inhibitors of Akt Phophorylation: Primary Screen; Neuro2A IGF-stimulated pAkt S473 HTRF, 20 min; stronger effect = lower value; activity change, % for hits at 50 µM; 360,000 compounds, 0.32% hits; in the data active = activity change below about -80%; inconclusive = mostly about -51% to -80%; note: % is set by controls: 0 for no effect and ±100 for the full control effect
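Neuro2A cells in DMEM with 0.5% FBS, overnight at 37 deg C, given compound at single 50 µM final, then IGF (6 nM final) for 20 min at 37 deg C. Lysed; phospho-Akt Ser473 by HTRF after 24 h, 665/615 ratio.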
gsp antag = qHTS for Antagonists of gsp, the Etiologic Mutation Responsible for Fibrous Dysplasia/McCune-Albright Syndrome: qHTS; gsp-mutant cells, cAMP HTRF, 30 min; Potency, µM (top dose mostly 76.9 µM), for inactives: top-dose activity change, negative = inhibition, actives largely listed as inhibitors; 340,000 compounds, 0.4% hits; AID 624288, 2012; calls by dose curve; cell line not stated here;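 note: intracellular cAMP measured with PDE inhibitor Ro 20-1724 present during compound exposure; potency is the fitted concentration of half-maximal effect; % is set by controls: 0 for no effect and ±100 for the full control effect; nearly all actives have a fitted effect of over 65% in size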
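HTRF cAMP read-out (cAMP-d2 plus anti-cAMP antibody-K in lysis buffer, 30 min RT). Before lysis, cells are exposed to compounds with […] for 30 min at 37C in DPBS containing Ca/Mg, BSA and Tween 20.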
RXFP1 antag = qHTS Assay for Antagonists of the Relaxin Receptor RXFP1; Relaxin receptor 1 (Homo sapiens), Q9HBX9; 350,000 compounds, 0.59% hits; activity change, negative = inhibition, % at 57.5 µM; HEK293-RXFP1, relaxin-stimulated cAMP HTRF, 30 min; stronger effect = lower value;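 active = activity change of -60% or lower, but not beyond a set lower limit; inconclusive = change between -60% and -40%, or beyond the set limit; inactive = change above -40%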; note: % is set by controls: 0 for no effect and ±100 for the full control effect
Active calls of the source: *; i = inactive; ? = inconclusive; . = not tested or not shown; [ ] = dose if it differs, or a comment. An excerpt weighted towards active compounds, which were near 2.7% of everything screened.

SMILES	ClpP mod	RXFP1 agonist	gsp agonist	Akt phos inh	gsp antag	RXFP1 antag
O=C1c2ccccc2C(=O)C1c1ccnc2ccccc12	1%	-4%	-18%	-122%*	-1%	9
NCCCN(Cc1ccc(Cl)c(Cl)c1)c1ccccn1	-21%	.	.	.	.	.
CC(C)C1N=C2c3ccccc3N=C(SCC(=O)NCc3ccc(Cl)cc3)N2C1=O (stereo not given)	4%	5%	.	.	.	12
O=c1c2c(nc(NCCO)n1CC1CCCCC1)-c1ccccc1CC21CCCC1	28µM*	5%	5%	i	2%	-1
Fc1cccc(Oc2nc3ccccc3n3cccc23)c1	22µM*	0%	2%	i	-1%	-15
O=C(O)c1ccc(OCCN2CCCCC2)cc1	.	.	.	.	.	6
COC(=O)C1=CN(Cc2ccc(OC)c(OC)c2)C=C(C(=O)OC)C1c1cccc(OC)c1OC	-2%	11%	20%[15.4 µM]	i	8%	5
O=C(NN1CCOCC1)c1cc(-c2ccccc2)nc2ccccc12	-1%	2%	-90%	i	8%	27
C(=C\c1nc(N2CCCCCC2)c2ccccc2n1)/c1ccccc1	32µM*	-2%	-9%	i	?	-18
CC(=O)N1CCN(C(=O)c2ccc(NS(=O)(=O)c3ccc(Cl)c(Cl)c3)cc2)CC1	14µM*	.	15%	i	-8%	-13
Cc1ccc(S(=O)(=O)c2c(N)n(CCN3CCOCC3)c3nc4ccccc4nc23)cc1C	28µM*	?	-14%	i	4%	9
Cc1ccc2[nH]c(=O)c(CNC(C)(C)C)cc2c1	14µM*	3%	?	i	15%	-6
Cc1cccc(CNC(=O)CS(=O)(=O)c2cccc3nsnc23)c1	-2%	-1%	.	.	.	.
CCCNC(=O)C(=O)NCC(c1ccc2c(c1)OCO2)N1CCN(c2ccc(F)cc2)CC1 (stereo not given)	0%	1%	17%	i	3%	10
c1ccc(-c2cn3c(n2)-c2ccccc2C3)cc1	14µM*	-1%	-14%	i	2%	.
CCc1cccc(NC(=O)CSc2ncc3c(n2)-c2ccccc2N(Cc2ccccc2C)S3(=O)=O)c1	-5%	10%	.	.	.	-1
O=C(NCCc1ccccc1)c1ccccc1NC(=O)C1CC=CCC1C(=O)O (stereo not given)	-14%	1%	8%	i	-8%	29
CC(C)N(Cc1ccccc1)C(=O)Cn1ncc2c([nH]c3ccccc32)c1=O	?	0%	.	.	.	-3
CCNc1c2c(nc3ccccc13)CC(C)(C)CC2=O	-8%	1%	0%	i	4%	-14
CC(C)CCSc1nc2c(c(=O)n(C)c(=O)n2C)n1Cc1ccccc1Cl	-10%	0%	.	.	.	-5
Cc1cccc(C(=O)OCC(=O)NC(=O)c2ccccc2)c1O	13µM*	4%	5%[15.4 µM]	i	8%	8
CCOC(=O)C1=C(CC)Nc2ccccc2N=C1NC(=O)Nc1ccc(Cl)c(Cl)c1	-7%	1%	-7%	i	32µM*	-14
COc1ccc(OCC(=O)N2CCN(c3nnc(-c4ccccc4)c4ccccc34)CC2)cc1	0%	2%	13%	i	40µM*	13
COc1cc(SC)ccc1C(=O)OCC(=O)NCC(C)C	40µM*	1%	0%[15.4 µM]	i	1%	-6
Cc1cc(S(=O)(=O)N2CCOCC2)ccc1OCC(=O)Nc1ccc(F)cc1	13µM*	-3%	16%[15.4 µM]	i	-14%	8
SMILES	ClpP mod	RXFP1 agonist	gsp agonist	Akt phos inh	gsp antag	RXFP1 antag
C=CCc1cc(Cl)ccc1OCCOCCN(C)C	.	-3%	3%[15.4 µM]	i	12%	?
O=S(c1ccccc1)C(c1ccccc1)c1ccccc1 (stereo not given)	16µM*	.	18%[15.4 µM]	i	0%	-9
Cc1ccc(C(=O)NCCSc2c(C)[nH]c3ccccc23)cc1[N+](=O)[O-]	1%	2%	-39%	i	35µM*	-30
Cc1cc(C)cc(NS(=O)(=O)c2ccc3[nH]cc(C(=O)N4CCCC4)c(=O)c3c2)c1	-29%	1%	.	.	.	4
COC(=O)CSc1cc(SCC(=O)OC)c(C#N)c(SCC(=O)OC)c1	-4%	1%	6%	i	-29%	1
COc1ccc2[nH]c3c(N4CCc5ccccc5C4)ncnc3c2c1	1%	10%	-1%[15.4 µM]	i	-13%	?
CCCc1cc(=O)oc2c3c(ccc12)OCN(Cc1ccc(OC)cc1)C3	4%	15%	.	.	.	3
O=C(CN1CCOCC1)Nc1ccc(-c2nc3ccccc3[nH]2)cc1	25µM*	1%	-12%	i	-12%	2
CC1C2(C)OC(=N)C(C#N)(C(C)O2)C1(C#N)C#N (stereo not given)	.	8%	?	i	-4%	-5
Cc1cc(NC(=O)CSc2nnc(-c3cccnc3)n2Cc2ccccc2)no1	3.2µM*	7%	3%[15.4 µM]	i	-1%	4
CN(C)c1nc(-c2ccccc2)cc(C(F)(F)F)c1C#N	32µM*	0%	17%	i	-6%	-16
O=C1c2ccccc2NC2(CCCCC2)N1N=C1CCCCC1	18µM*	-1%	8%	i	4%	.
CC1(C)Cc2ccccc2-c2nc(NN)[nH]c(=O)c21	4%	-2%	24%	i	-4%	-3
CC12CCC(C(=O)NCCN3CCCCC3)(CC1=O)C2(C)C (stereo not given)	0%	1%	-15%	-114%*	4%	-17
COc1ccc(CCNc2ncnc3sc(C)cc23)cc1OC	.	0%	-21%	i	35µM*	-18
COc1ccc2[nH]c(C(=O)O)c(NS(=O)(=O)c3ccc(Cl)s3)c2c1	0%	2%	-51%	-88%*	-8%	-7
COc1ccc(-c2oc3c(c2C(=O)OCCO)C(OCCO)CCC3)cc1 (stereo not given)	5%	.	.	i	.	.
CCC(Sc1ccc2nnc(-c3cccnc3)n2n1)C(=O)O (stereo not given)	-21%	14µM*	2.5µM*	i	12%	.
CCCCCCCC(=O)N/N=C(\C)c1ccc(O)cc1O	16%	4%	15%	i	2%	7
O=P(CCNCc1ccco1)(c1ccccc1)c1ccccc1	4µM*	0%	-7%	i	-10%	0
CCOc1ccc(-c2nc(CCl)cs2)cc1	3%	-1%	1%	i	2%	11
Cc1nc([N+](=O)[O-])cn1-c1ccc([N+](=O)[O-])cc1	.	.	.	.	.	2
O=[N+]([O-])c1ccc(N/N=C/c2ccc(O)c(O)c2O)c(S(=O)(=O)N2CCOCC2)c1	.	1%	15%[15.4 µM]	i	?	-85*
